# Measured values reported in PubChem BioAssay (NCATS).
# Results filed as inconclusive are left out. Values without a mark were called inactive. Activity calls are given as the source filed them. Calls follow the shape of the dose curve; as a rule, active = well fitted cell-killing curve with a large enough effect; inconclusive = small, poorly fitted or top-dose-only effect, or effect the other way; inactive = no such curve, though single readings can be large or run the other way.
# Experiment: Viability qHTS for spleen associated tyrosine kinase inhibitor (SYKi) drug resistant MV4-11 cells (AID 1963824); also: nearly all actives have a fitted effect of over 35% in size
# Conditions: SYKi-resistant MV4-11 viability, CellTiter-Glo, 72 h; series mostly up to 45 µM; viability, % of control: at the top concentration
# Method in brief: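 SYK-inhibitor-resistant MV4-11 AML cells were seeded at 500 per well onto compound and cultured 72 hours (37 °C, 5% CO2). CellTiter-Glo was then added, and after 10 min at room temperature, luminescence gave viability.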
# Potency is read from the fitted curve at half-maximal effect.
Compound,Potency,"viability, % of control"
N#Cc1ccc(Cn2cncc2CN2CCN(c3cccc(Cl)c3)C(=O)C2)cc1,2.95 µM (active),–
Cc1ccc(C)c(-c2cc(C(F)(F)F)nn2-c2ccc(S(N)(=O)=O)cc2)c1,14.6 µM (active),–
Cc1ccc2c(Nc3ccc(Cl)cc3)nccc2c1Nc1ncccc1-c1ncnc2nc[nH]c12,2.31 µM (active),–
CC1(C)CCCC2(C)C3=C(C(=O)OC3O)C(O)CC12 (stereo unspecified),–,93.6%
O=C1OC2(c3ccc(O)cc3Oc3cc(O)ccc32)c2ccccc21,–,57.2%
C=C1C(OC(C)=O)[C@@]23CCC4[C@](C)(C(=O)O)CCC[C@@]4(C)[C@]2(O)CC[C@H]1C3 (stereo partly specified),–,80.2%
C/C=C(\C)C(=O)O[C@H]1[C@@H](O[C@]2(COC(=O)CC(C)C)O[C@H](COC(=O)C(C)CC)[C@@H](OC(C)=O)[C@@H]2O)O[C@H](COC(C)=O)[C@@H](O)[C@@H]1O (stereo partly specified),–,94.5% [at 17.3 µM]
Cc1[nH]c(/C=C2\C(=O)Nc3cc(-c4ccccc4)ccc32)c(C)c1CCC(=O)O,10.3 µM (active),–
C[C@@H]1O[C@@H](O[C@H]2[C@@H](OC(=O)[C@]34CCC(C)(C)CC3C3=CCC5[C@@]6(C)C[C@H](O)[C@H](O[C@@H]7O[C@H](C(=O)O)[C@@H](O)[C@H](O)[C@H]7O)[C@@](C)(C(=O)O)C6CC[C@@]5(C)[C@]3(C)CC4)OC[C@H](O)[C@@H]2O)[C@H](O)[C@H](O)[C@H]1O[C@@H]1OC[C@@H](O)[C@H](O)[C@H]1O (stereo partly specified),–,74.1% [at 9.25 µM]
COc1cc(C[C@H]2C(=O)OC[C@@H]2Cc2ccc(OC)c(OC)c2)ccc1O,0.255 µM (active),–
CCCSc1nc(N[C@@H]2C[C@H]2c2ccc(F)c(F)c2)c2nnn([C@@H]3C[C@H](OCCO)[C@@H](O)[C@H]3O)c2n1,23.1 µM (active),–
CC(=O)O[C@@H]1CC2C(/C=C(\C)C(=O)[C@@]3(O)C[C@@H](C)[C@H](OC(=O)c4ccccc4)C3/C=C/1C)C2(C)C (stereo partly specified),10 µM (active),–
COC1=Cc2c(nc3n(c2=O)C(C)C(=O)NC3(O)C(C)C)OC=C1 (stereo unspecified),–,84.3%
C#C[C@]1(O)CC[C@H]2[C@@H]3CCC4=C/C(=N/O)CC[C@@H]4[C@H]3CC[C@@]21CC,25.9 µM (active),–
CCc1cnn2c(NCc3ccc[n+]([O-])c3)cc(N3CCCCC3CCO)nc12 (stereo unspecified),0.0065 µM (active),–
c1ccc(-c2cnn3cc(-c4ccc(OCCN5CCOCC5)cc4)cnc23)cc1,0.058 µM (active),–
C=C1C(=O)O[C@@H]2C=C(COC(C)=O)CC/C=C(\CO)CC[C@@H]12,14.3 µM (active),–
Cn1cc(S(=O)(=O)c2ccc(Cl)cc2)c2cccc(N3CCNCC3)c21,13 µM (active),–
COc1cc(NC(=O)c2cccc(-n3cc(NC(=O)Nc4cccc(C)c4)cn3)c2)cc(OC)c1OC,9.2 µM (active),–
CC(C)C1NC(=O)CNC(=O)C2CCCN2C(=O)C(Cc2c[nH]c3ccccc23)NC(=O)CNC(=O)C(Cc2ccc(O)cc2)NC(=O)CNC1=O (stereo unspecified),–,77.6% [at 17.3 µM]
C[C@@H]1C(=O)O[C@H]2[C@H]1CC[C@@]1(C)C(=O)C=C[C@@](C)(O)[C@H]21,–,102%
O=C(O)c1ccc2c3c1cccc3c(=O)n1c3ccccc3nc21,–,79.9%
COc1ccc(C2(O)CCC(N3CC[C@@H](NC(=O)CNC(=O)c4cccc(C(F)(F)F)c4)C3)CC2)cn1 (stereo partly specified),–,56.7%
COC(=O)C[C@H]1C(C)(C)[C@H](OC(=O)c2ccccc2)C2CC3=C4CC(=O)O[C@@H](c5ccoc5)[C@]4(C)CCC3[C@@]1(C)C2=O (stereo partly specified),10 µM (active),–
COc1cc(O)cc(C)c1C(=O)O[C@H]1[C@@H](OC(C)=O)[C@H](n2ccc(=O)[nH]c2=O)O[C@@H]1CO,–,104% [at 17.3 µM]
C/C=C(/C)C(=O)O[C@H]1[C@H](OC(=O)/C(C)=C\C)[C@@]23C(CC1(C)C)[C@]1(CCC4[C@@]5(C)CC[C@H](O[C@@H]6O[C@H](C(=O)O)[C@@H](O)[C@H](O[C@@H]7O[C@H](CO)[C@H](O)[C@H](O)[C@H]7O[C@@H]7O[C@@H](C)[C@H](O)[C@@H](O)[C@H]7O[C@@H]7OC[C@@H](O)[C@H](O)[C@H]7O)[C@H]6O[C@@H]6O[C@H](CO)[C@H](O)[C@H](O)[C@H]6O)C(C)(C)C5CC[C@@]4(C)[C@]1(C)C[C@H]2O)O[C@H]3O (stereo partly specified),0.776 µM (active),–
